{"source": "PubChem BioAssay (NCI)", "note": "Several values for one entry are separate records, joined by “and”; a condition that tells them apart may be missing. Equal entries are not always repeated. The panel holds about 83,000 compounds, 20% with a hit somewhere; the sample as a whole holds those more often.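 A percent growth of 40 corresponds to 60% growth inhibition; 0 means no net growth; -100 means all cells died. Active threshold: below 10.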 Activity calls are given as the source filed them."}
{"test_system": "MDA-MB-468 breast", "experiment": "NCI-60 one-dose screen, 48 h (100 = growth as untreated, 0 = no growth, -100 = all killed)", "details": "10 µM unless noted"}
{"smiles": "COc1ccc2c(c1)c(-c1nnc(N)nc1-c1cn(C)c3ccccc13)cn2C", "growth": "78.8% (inactive)"}
{"smiles": "NS(=O)(=O)c1ccc(CCn2c(SCC(=O)c3ccc(Cl)cc3)nc3ccccc3c2=O)cc1", "growth": "105% (inactive)"}
{"smiles": "C=CCNC(=S)NN", "growth": "56.5% (inactive)"}
{"smiles": "CC[N+](C)(CC)CCO", "growth": "91.8% (inactive)"}
{"smiles": "Cc1cc(C(C)(C)C)ccc1S", "growth": "104% (inactive)"}
{"smiles": "COC(=O)c1nc(-c2ccc(C)cc2)oc1S(=O)(=O)N1CCN(c2oc(-c3ccccc3)nc2C#N)CC1", "growth": "93.9% (inactive)"}
{"smiles": "CC(=O)Nc1ccc(S(N)(=O)=O)cc1", "growth": "100% (inactive) and 97.2% (inactive)"}
{"smiles": "O=S(=O)(NCCCNc1nccc(-c2c(-c3cccc(F)c3)nc3occn23)n1)c1ccc(F)cc1", "growth": "26.7% (inactive)"}
{"smiles": "Cc1c2c(cc[n+]1Cc1ccccc1)c1ccc(OCc3ccccc3)cc1n2Cc1ccccc1", "growth": "-42.3% (active)"}
{"smiles": "CCOC(=O)c1cnc2c(-c3ccc(Cl)c(Cl)c3)cnn2c1", "growth": "85.4% (inactive)"}
{"smiles": "CC(C)(O)c1cccc(F)c1", "growth": "93.8% (inactive)"}
{"smiles": "CCNC(=O)Oc1ccc(/C(=C(/C)Cc2ccc(OC)cc2)c2ccc(OCCN3CCCCCC3)cc2)cc1", "growth": "51.8% (inactive)"}
{"smiles": "O=C(c1c[nH]c2ccccc12)c1n[nH]c(=S)n1-c1ccc([N+](=O)[O-])cc1", "growth": "106% (inactive)"}
{"smiles": "Nc1c(Br)cc(Br)c2c1[nH]c(=O)c1ccccc12", "growth": "-20.4% (active)"}
{"smiles": "CCOC(=O)C(C(=O)OCC)C(c1ccccc1)N1CCN(c2ccccc2)CC1", "note": "(stereo not given)", "growth": "108% (inactive) and 103% (inactive)"}
{"smiles": "Clc1ccccc1N=Cc1ccc2c(c1)OCO2", "growth": "101% (inactive)"}
{"smiles": "COc1cc(C2CC(c3ccc(C)cc3)=NN2C=O)ccc1Oc1nc2c(c(=O)n(C)c(=O)n2C)n1C", "note": "(stereo not given)", "growth": "73.8% (inactive)"}
{"smiles": "O=C1Nc2ccccc2/C1=C/c1cccn1CCCCCCn1c2ccccc2c(=O)c2ccccc21", "growth": "8.47% (active)"}
{"smiles": "CCCCn1c(-c2ccc(O)cc2)cn2c3c(=O)[nH]c(=O)n(C)c3nc12", "growth": "43.4% (inactive)"}
{"smiles": "O=c1[nH]c(-c2ccccn2)nc2sc3c(c12)CCCCC3", "growth": "50% (inactive)"}
{"smiles": "CC(=O)Nc1c(Cl)cc2c(c1Cl)Cc1cc([N+](=O)[O-])ccc1-2", "growth": "-27.8% (active)"}
{"smiles": "CN(C)c1cccc2c(S(=O)(=O)/N=C(\\N)Nc3nc4ccccc4s3)cccc12", "growth": "-8.02% (active)"}
{"smiles": "COc1ccc(CCN2C(=O)/C(=C/c3nc(CO)cs3)SC2=S)cc1", "growth": "27% (inactive)"}
{"smiles": "CNC(=O)c1cc(Oc2cccc3nc(Nc4ccc(Oc5ccccc5)cc4)ccc23)ccn1", "growth": "63.7% (inactive)"}
{"smiles": "CC(=O)Nc1cccc(C2=CC(c3ccc(C)cc3)n3ncnc3N2)c1", "note": "(stereo not given)", "growth": "92.7% (inactive)"}
{"smiles": "Cn1cc(CC2CC(=O)N(c3ccccc3)C2=O)sc1=NC(=O)c1ccccc1", "note": "(stereo not given)", "growth": "99.8% (inactive)"}
{"smiles": "N#C/C(=C\\c1ccc(-c2cccc(Cl)c2)o1)C(=O)Nc1ncc(Cc2ccc(Cl)cc2)s1", "growth": "47% (inactive)"}
{"smiles": "CC(C)N(Cc1ccc(CN(C(=O)CCl)C(C)C)cc1)C(=O)CCl", "growth": "15.4% (inactive)"}
{"smiles": "NC(N)=NS(=O)(=O)c1ccc(Nc2ccc3nnc(-c4ccncc4)n3n2)cc1", "growth": "96.6% (inactive)"}
{"smiles": "CCCCN1C(=O)/C(=c2\\sc3n(c2=O)C2C(NN=3)N(CC)C(=O)N2CC)c2cc(C)ccc21", "note": "(stereo not given)", "growth": "65.4% (inactive)"}
{"smiles": "Cn1c(SCC(=O)c2ccc(F)cc2)nc2ccccc2c1=O", "growth": "79.4% (inactive)"}
{"smiles": "BrC(Br)(Br)c1cnc2ccccc2n1", "growth": "-24.8% (active)"}
{"smiles": "Cc1cc(N2CCN(CC(=O)Nc3ccc4c(ccn4Cc4ccccc4)c3)CC2)nc(N2CCCCCC2)n1", "growth": "13.1% (inactive)"}
{"smiles": "Cc1cc(C)c2c(NC(=O)Nc3ccc(Cl)c(Cl)c3)n[nH]c2n1", "growth": "109% (inactive)"}
{"smiles": "CCCCCCCCCCCCCCCCCCNC(=O)[C@H]1CSC(c2ccc(OC)c(F)c2)N1", "note": "(stereo not given in full)", "growth": "76.9% (inactive)"}
{"smiles": "CC/C(=C(/CC)c1ccc(O)cc1)c1ccc(O)cc1", "growth": "35.2% (inactive)"}
{"smiles": "CC(=O)Nc1ccc2c(c1)c(NC(C)=O)nn2C(=O)Nc1ccc(Cc2ccccc2)cc1", "growth": "80.1% (inactive)"}
{"smiles": "CC/C(=C(\\c1ccc(OCCN2CCCCCCC2)cc1)c1ccc(OC(=O)C2CCCCC2)cc1)c1ccc(Cl)cc1", "growth": "114% (inactive)"}
{"smiles": "COc1ccc(S(=O)(=O)NCCCNc2nccc(-n3cnc4ccccc43)n2)cc1", "growth": "77.2% (inactive)"}
{"smiles": "COc1ccc(-c2nnc(COc3ccc(NC(=O)Nc4ccccc4)cc3F)o2)cc1", "growth": "86.9% (inactive)"}
